Beta cell apopt = inhibitors of cytokine-induced beta cell apoptosis, primary screen, luminescence. actives 0.8% (n = 300,000). AID 435005, 2010. INS-1E cytokine-induced death, ATP luminescence, 48 h; percent of positive-control rescue, neutral wells zero. protection from apoptosis, % (concentration not given with the values);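 active = Every replicate reaches about 75%, or at least half do and their mean reaches it too, limit read from the data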;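 also: higher means more ATP so stronger rescue from cytokine killing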
697 NFkB inh = inhibitors of PMA/ionomycin-induced NF-kB reporter, 697 cells, primary screen, B-cell NF-kB inhibitor project, cell-based, luminescence, uHTS. 697 B-cell NF-kB luciferase reporter, 16 h. inhibition, % at 4 µM. actives 0.33% (n = 330,000); in the data active = inhibition above about 35%
Mdm2 MdmX PPI = inhibitors of human Mdm2-MdmX association, primary screen, cell-based, luminescence, split luciferase, SaOS-2, uHTS; SaOS-2 split-luciferase Mdm2/MdmX complementation; inhibition, % at 8 µM; actives 3% (n = 330,000); AID 485346, 2010;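 active = inhibition of at least 50% at 8 µM in the primary screen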
Target sequence (O15151 whole entry, looked up): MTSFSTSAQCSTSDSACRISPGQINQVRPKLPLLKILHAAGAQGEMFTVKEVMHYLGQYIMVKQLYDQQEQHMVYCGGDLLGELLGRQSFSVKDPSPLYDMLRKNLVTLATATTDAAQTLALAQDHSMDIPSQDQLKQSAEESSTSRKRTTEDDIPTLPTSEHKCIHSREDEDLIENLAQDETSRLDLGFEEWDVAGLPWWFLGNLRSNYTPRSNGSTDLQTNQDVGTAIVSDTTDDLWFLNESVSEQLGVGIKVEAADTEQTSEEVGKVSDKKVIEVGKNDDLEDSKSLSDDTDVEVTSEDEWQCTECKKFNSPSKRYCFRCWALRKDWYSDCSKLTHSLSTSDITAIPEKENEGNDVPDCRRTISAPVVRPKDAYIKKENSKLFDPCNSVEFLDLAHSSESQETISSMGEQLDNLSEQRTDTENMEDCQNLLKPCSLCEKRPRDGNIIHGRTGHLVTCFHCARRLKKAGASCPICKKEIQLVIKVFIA
Target sequence (Q00987 whole entry, looked up): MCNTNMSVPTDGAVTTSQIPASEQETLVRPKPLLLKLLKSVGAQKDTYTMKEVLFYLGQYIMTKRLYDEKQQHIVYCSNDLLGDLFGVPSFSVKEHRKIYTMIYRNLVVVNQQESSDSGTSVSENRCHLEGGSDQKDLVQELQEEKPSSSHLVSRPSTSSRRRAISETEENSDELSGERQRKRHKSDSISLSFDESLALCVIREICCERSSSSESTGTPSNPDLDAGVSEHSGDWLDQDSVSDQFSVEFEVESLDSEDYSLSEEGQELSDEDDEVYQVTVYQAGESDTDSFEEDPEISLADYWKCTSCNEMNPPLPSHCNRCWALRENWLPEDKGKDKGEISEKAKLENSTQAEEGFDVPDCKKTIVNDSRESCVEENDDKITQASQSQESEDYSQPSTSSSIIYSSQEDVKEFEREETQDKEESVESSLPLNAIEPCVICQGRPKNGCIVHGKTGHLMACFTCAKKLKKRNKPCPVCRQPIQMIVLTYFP
Jurkat NFkB inh = inhibitors of induced NF-kB luciferase reporter, primary screen, TCR NF-kB activation inhibitor project, cell-based, luminescence, uHTS; actives 0.53% (n = 330,000); inhibition, % at 4 µM; AID 435003, 2010; Jurkat, PMA/ionomycin-induced NF-kB luciferase reporter; in the data active = inhibition above about 50%
Gli-Sufu block = Gli-Sufu pathway antagonists, primary screen, luciferase luminescence, Sufu-KO-LIGHT cells, uHTS; Sufu-KO-LIGHT fibroblasts, Gli luciferase reporter luminescence; inhibition, % at 5 µM; actives 0.74% (n = 340,000); AID 588413, 2011;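 active = inhibition above about 55%, limit read from the data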
Mdm2-MdmX conf = Mdm2-MdmX complex disruptors, retested hits, confirmation, luminescence, single concentration | shares compounds with Mdm2 MdmX PPI | Mdm2-MdmX binding, luminescent assay | actives 55% (n = 10,000) | inhibition, % at 8 µM; in the data active = inhibition above about 40%
FLuc counter = full-length luciferase signal inhibition, confirmation, counter-screen for Mdm2/MdmX interaction inhibitor project, cell-based, single concentration, SaOS-2; AID 504607, 2011; SaOS-2 full-length luciferase counterscreen, luminescence; inhibition, % at 8 µM; shares compounds with Mdm2 MdmX PPI; actives 77% (n = 6,200);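 active = mean inhibition at 8 µM reaching about 37%, which flags the compound as non-specific, limit read from the data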;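 also: p53-null SaOS-2 cells with luciferase driven by a doxycycline-inducible promoter; compound on cells about two nights before reading with doxycycline added after day one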
Of the large screens only hits and unclear results are named; the others gave an inactive call (follow-up assays come after a bar, where shown). A selection: hits, their analogues and other compounds. The true share with any hit is near 4%.

CC1(C)CC(=O)C(C=NCC2CCN(C(=S)Nc3cccc(Cl)c3)CC2)=C(O)C1	none
CC(C)C[C@@H]1NC(=O)[C@H](Cc2ccccc2)N(C)C(=O)[C@H](C)NC(=O)c2ccccc2NC(=O)[C@H](Cc2ccc(O)cc2)N(C)C1=O	Mdm2 MdmX PPI 75 (no result: Beta cell apopt) | Mdm2-MdmX conf 57 | FLuc counter 71
COc1ccc(CCNCC(=O)Nc2ccccc2C(F)(F)F)cc1	none
CCOc1ccc(NC(=S)N=Nc2c(O)[nH]c3ccccc23)cc1	Mdm2 MdmX PPI 64 | Mdm2-MdmX conf inactive
Cn1c(=O)[nH]c(=O)c2c1nc([N+](=O)[O-])n2Cc1ccccc1	Beta cell apopt 98, Mdm2 MdmX PPI 96 | Mdm2-MdmX conf 79 | FLuc counter 56
O=C(NCc1ccccc1)Nc1cccn(Cc2c(F)cccc2Cl)c1=O	Mdm2 MdmX PPI 56 | Mdm2-MdmX conf 43 | FLuc counter 73
NC(=O)C1CCN(c2nc(-c3cccs3)cs2)CC1	none
CCOc1ccccc1NC(=O)Cn1nnc(-c2ccc(OCC)c(OCC)c2)n1	Mdm2 MdmX PPI 88 (no result: Beta cell apopt) | Mdm2-MdmX conf inactive
COc1ccc(C2c3ccc(O)cc3Oc3ncn(Cc4ccco4)c(=N)c32)cc1 (centres undefined)	none
CCS(=O)(=O)c1ccc(OC)c(N=Nc2ccc(O)c3ncccc23)c1	Beta cell apopt 108, Mdm2 MdmX PPI 71 | Mdm2-MdmX conf 54 | FLuc counter 50
O=C(Nc1ccc(-c2csc(Nc3cccc(C(F)(F)F)c3)n2)cc1)c1ccccc1	Mdm2 MdmX PPI 63 | Mdm2-MdmX conf inactive | FLuc counter 78
COc1ccc(OC)c(/C=C/C(=O)N2C(=O)c3cccc(N)c3C2=O)c1	Mdm2 MdmX PPI 63 | Mdm2-MdmX conf 48 | FLuc counter inactive
COC(=O)c1ccc(NC(=O)C(=O)c2cn(CC(=O)N3CCOCC3)c3ccccc23)cc1	Mdm2 MdmX PPI 55 | Mdm2-MdmX conf inactive
COc1ccc(OC)c(NC(=O)CSc2nc3n[nH]c(C)c3c(=N)n2-c2cccc(Cl)c2C)c1	none
O=C(O)c1cc2c(ccc3ccccc32)o1	none
COC(=O)CN=Cc1c(C)[nH]n(-c2ccccc2)c1=O	none
Cc1nn(-c2ccccc2)c2[nH]c(=O)c(CNCc3ccc4c(c3)OCO4)cc12	none
Cc1ccc(-c2sc(-c3ccccc3)nc2CC(=O)Nc2ccccc2F)cc1	Beta cell apopt 141, Mdm2 MdmX PPI 52 | Mdm2-MdmX conf inactive
N=c1oc2cc(O)ccc2cc1C(=O)Nc1ccc(Cl)cc1	none (no result: Beta cell apopt)
O=C1C=C(c2cc3ccccc3s2)C[C@@H](c2ccc3c(c2)OCO3)C1	Mdm2 MdmX PPI 67 | Mdm2-MdmX conf 41 | FLuc counter 101
CC(=O)N1CCN(c2ccc(NC(=O)c3ccc([N+](=O)[O-])o3)cc2Cl)CC1	Mdm2 MdmX PPI 69 | Mdm2-MdmX conf 68 | FLuc counter inactive
COC(=O)[C@@]12CCCCN1[C@H](c1ccc(-c3cc(C(C)=O)cs3)cc1)[C@H]1C(=O)N(C)C(=O)[C@H]12	Mdm2 MdmX PPI 67 | Mdm2-MdmX conf inactive
Cc1cc(C)n(-c2nc(Nc3ccccc3C(F)(F)F)nc(-n3nc(C)cc3C)n2)n1	Beta cell apopt 82.1, Mdm2 MdmX PPI 68.9 | Mdm2-MdmX conf inactive
COc1ccc(-c2nn(-c3ccccc3)cc2/C=C/C(=O)OCC(=O)Nc2ccccc2C#N)cc1	Mdm2 MdmX PPI 88.5 | Mdm2-MdmX conf inactive
Cc1ccc(S(=O)(=O)N2CCC(C(=O)N3CCN(c4ccccn4)CC3)CC2)cc1	none
C=C1C(=O)O[C@@]23[C@H]1CC[C@@H](C)[C@@H]2CC[C@@]1(C)O[C@@H]31	Mdm2 MdmX PPI 71 | Mdm2-MdmX conf inactive | FLuc counter inactive
O=C(O)c1ccc(COc2ccccc2Cl)cc1	none
CCOCC(=O)NC1CCc2cc(OC)c(OC)c(OC)c2-c2ccc(SC)c(=O)cc21 (centres undefined)	none (no result: Beta cell apopt, 697 NFkB inh, Mdm2 MdmX PPI, Jurkat NFkB inh)
CCN1C(=O)[C@@H]2[C@@H](c3ccc(-c4ccc(Cl)c(Cl)c4)c(OC)c3)N3CCC[C@@]3(C(=O)OC)[C@@H]2C1=O	Mdm2 MdmX PPI 67 | Mdm2-MdmX conf inactive
COc1ccc(CCN2CCC(Nc3nc4ccccc4n3Cc3ccc(F)cc3)CC2)cc1	Mdm2 MdmX PPI 99 | Mdm2-MdmX conf 91 | FLuc counter 47
CCOC(=O)c1cnc(SCC(=O)NNC(=O)c2ccco2)nc1N	none
COc1ccccc1NC(=O)c1ccc(CN(c2cc(Cl)ccc2C)S(=O)(=O)c2ccccc2)cc1	Mdm2 MdmX PPI 61 | Mdm2-MdmX conf inactive
COc1ccc(OC)c(CCNC(=O)CCc2nnc3ccc(N4CCOCC4)nn23)c1	none (no result: Beta cell apopt, Gli-Sufu block)
Cc1ccc(-c2nc(N)c3c(-c4ccc(C)cc4)nn(C(C)(C)C)c3n2)cc1	none
O=C(Nc1ccc2nccnc2c1)c1cnccn1	none
CCOC(=O)/C=c1\s/c(=C\c2ccc3cc(OC)ccc3c2)c(=O)n1CC(=O)NCc1ccc2c(c1)OCO2	Mdm2 MdmX PPI 79 | Mdm2-MdmX conf inactive
Cn1nc([N+](=O)[O-])c2c(-c3nc4ccccc4s3)c(N)n(C3CCCCC3)c2c1=O	Mdm2 MdmX PPI 51 | Mdm2-MdmX conf inactive
O=C(O)c1ccc(S(=O)(=O)N2CCc3ccccc3C2)cc1	none
COc1cc(-c2nnc3sc(C4CCCCC4)nn23)cc(OC)c1OC	Mdm2 MdmX PPI 57 | Mdm2-MdmX conf inactive
CCOC(=O)[C@H]1[C@H]2COc3ccc(C)cc3[C@@H]2N2C(=O)c3cc(C)ccc3NC(=O)[C@@]12C	none
O=C(CCCN1C(=O)/C(=C/c2cccc(Br)c2)SC1=S)Nc1cccnc1	Mdm2 MdmX PPI 78 | Mdm2-MdmX conf 78 | FLuc counter 63

Source: PubChem (several laboratories)
